Reference: PubChem BioAssay (NCI)
This is part of a sample that, as a whole, favours compounds with a hit. Of some 83,000 tested, about 20% had one in any assay.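 Results are percent growth after 48 hours of single-concentration exposure. 100 means growth as in untreated cells, lower positive values show inhibition; negative values down to -100 show cell death.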 Unmarked numbers belong to inactive results. Calls of active or inactive are those of the source. Rule for the calls: active = growth percent below 10; inactive = the rest.

Tests used:
Assay in all cases: NCI-60 one-dose screen, 48 h (100 = growth as untreated, 0 = no growth, -100 = all killed)
Conditions in all cases: 10 µM unless noted
NCI-H23 lung = test system: NCI-H23 lung
NCI-H226 lung = test system: NCI-H226 lung
NCI-H322M lung = test system: NCI-H322M lung
HOP-62 NSCLC = test system: HOP-62 NSCLC
NCI-H460 lung = test system: NCI-H460 lung
HOP-92 NSCLC = test system: HOP-92 NSCLC
NCI-H522 lung = test system: NCI-H522 lung
A549/ATCC NSCLC = test system: A549/ATCC NSCLC
786-0 renal = test system: 786-0 renal
COLO 205 colon = test system: COLO 205 colon
DU-145 prostate = test system: DU-145 prostate
K-562 leukemia = test system: K-562 leukemia
MALME-3M melanoma = test system: MALME-3M melanoma
MDA-MB-231 breast = test system: MDA-MB-231 breast
RXF 393 renal = test system: RXF 393 renal
SF-268 CNS = test system: SF-268 CNS
SF-295 CNS = test system: SF-295 CNS
SF-539 CNS = test system: SF-539 CNS
UACC-257 melanoma = test system: UACC-257 melanoma
M14 melanoma = test system: M14 melanoma

| Structure (SMILES) | growth (NCI-H23 lung) | growth (NCI-H226 lung) | growth (NCI-H322M lung) | growth (HOP-62 NSCLC) | growth (NCI-H460 lung) | growth (HOP-92 NSCLC) | growth (NCI-H522 lung) | growth (A549/ATCC NSCLC) | growth (786-0 renal) | growth (COLO 205 colon) | growth (DU-145 prostate) | growth (K-562 leukemia) | growth (MALME-3M melanoma) | growth (MDA-MB-231 breast) | growth (RXF 393 renal) | growth (SF-268 CNS) | growth (SF-295 CNS) | growth (SF-539 CNS) | growth (UACC-257 melanoma) | growth (M14 melanoma) |
| --- | --- | --- | --- | --- | --- | --- | --- | --- | --- | --- | --- | --- | --- | --- | --- | --- | --- | --- | --- | --- |
| COc1ccc2nc3c(cc2c1)C(=O)CC(c1ccccc1)C3 (stereo not given) | 47.5% | 26.5% | 37.8% | 39.2% | 8.79% (active) | 61.6% | 15.4% | 34.8% | 52.8% | 1.93% (active) | 1.12% (active) | 13.2% | 47.7% | 54.6% | -2.76% (active) | 53.9% | 31% | 7.92% (active) | 82.9% | 9.28% (active) |
| CC1=CC[C@@H]2C(C)(C)[C@@H](O)CC[C@@]2(C)[C@@H]1COc1ccc2ccc(=O)oc2c1 | 74.7% | 38.2% | 91.1% | 67.2% | 88.6% | 51.3% | 25.9% | 43% | 92.9% | 55.3% | 68.9% | 36% | 72.3% | 78.7% | 65% | 66.1% | 46.5% | 85.6% | 102% | 76.9% |
| CCOc1cc(NC(=O)c2ccccc2)c(OCC)cc1N | 102% | 106% | 141% | 102% | 114% | 104% | 98.3% | 115% | 110% | 116% | 110% | 113% | 147% | 104% | 117% | 106% | 121% | 112% | 118% | 116% |
| Cn1cc(-c2noc(-c3cn(C)c4ncc(F)cc34)n2)c2cc(Br)ccc21 | 79.9% | 98.7% | 53.7% | 67.8% | 22.8% | 81.1% | 74.8% | 45.2% | 49.4% | 77.9% | 84.6% | 86.6% | 57.5% | 60.8% | 90.9% | 76.1% | 84.6% | 71.3% | 98.7% | 85.7% |
| CCN1CCN(CC(=O)Nc2nc3ccc(NCc4ccc(Cl)cc4)cc3s2)CC1 | 69.2% | 60% | 79.4% | 77.6% | 54.7% | 31.6% | 86.3% | 61.5% | 73% | 23.8% | 89.6% | 2.71% (active) | 0.984% (active) | 51.9% | 51.2% | 71% | 81.6% | 64.3% | 7.11% (active) | -76.6% (active) |
| COc1ccc(/C=C(/C2=NCCN2)n2ccc3ccccc32)cc1 | 100% | 81.5% | 92% | 97.1% | 93.1% | 56.7% | 85.9% | 99.8% | 88.8% | 83.9% | 96.2% | 84.3% | 87% | 89.5% | 77.9% | 79.3% | 85.8% | 92.7% | 94.3% | 86.2% |
| COc1ccc(OC)c([N+](=O)[O-])c1C(=O)CNC(C)=O | 105% | 101% | 105% | 105% | 107% | 89.9% | 95.7% | 100% | 103% | 114% | 109% | 103% | 112% | 98.4% | 101% | 102% | 95.2% | 101% | 105% | 107% |
| CCCCNC(=O)NS(=O)(=O)Cc1ccccc1 | 114% | 107% | 118% | 107% | 111% | 94.4% | 102% | 101% | 99% | 118% | 111% | 99.7% | 117% | 127% | 124% | 107% | 116% | 101% | 104% | 106% |
| O=C1CC(c2ccccc2)Cc2nc3ccc(Cl)cc3cc21 (stereo not given) | 36.4% | 20.8% | 39.8% | 35.9% | 3.33% (active) | 39.3% | 3.02% (active) | 23.3% | 37.6% | -31.7% (active) | 0.185% (active) | 6.83% (active) | 34% | 19.5% | 21.8% | 45.2% | -3.44% (active) | -12% (active) | 69.1% | 8.98% (active) |
| CC1(C)C(=O)/C(=C\c2cccnc2)C[C@]2(C)[C@H]3CC[C@@H]4[C@H]5[C@H](C(=O)/C=C/c6cccnc6)CC[C@]5(C(=O)O)CC[C@@]4(C)[C@]3(C)CC[C@@H]12 | -60.4% [100 µM] (active) | -37.4% [100 µM] (active) | -97.2% [100 µM] (active) | -66.8% [100 µM] (active) | -43.9% [100 µM] (active) | -63.5% [100 µM] (active) | -71.6% [100 µM] (active) | -13.6% [100 µM] (active) | -39.5% [100 µM] (active) | -55.9% [100 µM] (active) | -80.6% [100 µM] (active) | 6.57% [100 µM] (active) | -73.8% [100 µM] (active) | -34.6% [100 µM] (active) | -61.9% [100 µM] (active) | -34.9% [100 µM] (active) | -75.8% [100 µM] (active) | -56.9% [100 µM] (active) | -52% [100 µM] (active) | -38.4% [100 µM] (active) |
| C=C(C)[C@@H]1CC[C@]2(C(=O)NCCNCCNCCN)CC[C@]3(C)[C@H](CC[C@@H]4[C@@]5(C)CCC(=O)C(C)(C)[C@@H]5CC[C@]43C)[C@@H]12 | -35.2% [100 µM] (active) | 74.3% [100 µM] | -81.1% [100 µM] (active) | 43.1% [100 µM] | -90.9% [100 µM] (active) | -65.2% [100 µM] (active) | -69.7% [100 µM] (active) | -76.5% [100 µM] (active) | -84.5% [100 µM] (active) | -47.5% [100 µM] (active) | -56.7% [100 µM] (active) | -17% [100 µM] (active) | -72.8% [100 µM] (active) | -92.4% [100 µM] (active) | -71.9% [100 µM] (active) | -38.7% [100 µM] (active) | -54.5% [100 µM] (active) | -92.7% [100 µM] (active) | -10.7% [100 µM] (active) | -62.8% [100 µM] (active) |
| CC1(C)CC[C@]2(C(N)=O)CC[C@]3(C)C(=CC[C@@H]4[C@@]5(C)C/C(=C/c6cccnc6)C(=O)C(C)(C)[C@@H]5CC[C@]43C)[C@@H]2C1 | -2.72% [100 µM] (active) | -36.8% [100 µM] (active) | -57.3% [100 µM] (active) | -55.5% [100 µM] (active) | -51.8% [100 µM] (active) | -50.7% [100 µM] (active) | -59.7% [100 µM] (active) | -35.9% [100 µM] (active) | -38.4% [100 µM] (active) | -57.6% [100 µM] (active) | -18% [100 µM] (active) | 4.29% [100 µM] (active) | -75.9% [100 µM] (active) | -45.2% [100 µM] (active) | -63% [100 µM] (active) | -5.09% [100 µM] (active) | -53.9% [100 µM] (active) | -61.5% [100 µM] (active) | -54.7% [100 µM] (active) | -11.2% [100 µM] (active) |
| CC[C@@](C)(NC(=O)[C@H](C)NC(=O)CCNC(=O)C(C)(C)NC(=O)[C@H](C)NC(=O)[C@@H]1CCCN1C(=O)[C@@](C)(CC)NC(=O)[C@H](Cc1ccccc1)NC(=O)C1CCCN1C(=O)C(C)(C)NC(=O)C1CCCN1C(=O)C(C)(C)NC(C)=O)C(=O)NCCC(=O)N[C@@H](CC(C)C)C(=O)NC(C)(C)C(=O)NCCC(=O)N[C@@H](CC(C)C)C(=O)NC(C)(C)C(=O)NC(C)(C)C(=O)N[C@@H](CC(C)C)C(=O)NCCC(=O)NCO (stereo not given in full) | -89.5% (active) | -97% (active) | -87.9% (active) | -92% (active) | -78.1% (active) | -94.7% (active) | -84.2% (active) | -81.3% (active) | -94.6% (active) | -87.9% (active) | -100% (active) | -60.9% (active) | -84.9% (active) | -88.5% (active) | -97.5% (active) | -96.8% (active) | -98.6% (active) | -90% (active) | -95.2% (active) | -88.6% (active) |
